Results taken from the supplement of paper PMC8975748.
Where a name gives a salt, the structure may show the parent alone.

The compounds below were run on Saccharomyces cerevisiae BY4741 SeMeCo community (assay: z-score of subpopulation abundance vs DMSO median, subpopulation auxotrophic for UM; higher = larger share of this subpopulation than in DMSO controls). Conditions: 10 µM; 24 h; SM minimal medium; subpopulation (auxotrophy): UM.
Procedure: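 Fluorescent four-plasmid SeMeCo (self-establishing metabolically cooperating S. cerevisiae BY4741 community; plasmids pH-mRuby2, pL-mWasabi, pU-eCFP, pM-TagRFP657) was grown 24 h in minimal SM medium with each Selleck FDA-approved drug at 10 µM in 384-well plates. Cells were fixed and imaged by high-content confocal microscopy. For each auxotrophic subpopulation (and the prototroph), a z-score gives the deviation from the DMSO vehicle-control population median.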

First: COc1nc2ccc(Br)cc2cc1[C@@H](c1ccccc1)[C@@](O)(CCN(C)C)c1cccc2ccccc12 [Bedaquiline fumarate]
Second: CC(NCCC(c1ccccc1)c1ccccc1)c1ccccc1 (stereo not given) [Fendiline hydrochloride]
The “z-score of subpopulation abundance” value of the first is higher: 4.1 for the first, -1.15 for the second.

Going from `CN1CCC[C@@H]1Cc1c[nH]c2ccc(CCS(=O)(=O)c3ccccc3)cc12` [Eletriptan HBr] to `COc1cc2c(cc1OC)C(=O)C(CC1CCN(Cc3ccccc3)CC1)C2` (stereo not given) [Donepezil HCl], the “z-score of subpopulation abundance” value rises from -0.86 to -0.48.

Going from `CN[C@@H]1[C@@H](O)[C@@H](O[C@@H]2[C@@H](O)[C@H](O[C@H]3O[C@H](CN)[C@@H](O)[C@H](O)[C@H]3O)[C@@H](N)C[C@H]2NC(=O)[C@@H](O)CN)OC[C@]1(C)O` [Isepamicin Sulphate] to `COc1ccc(C[C@H](N)C(=O)N[C@H]2[C@@H](O)[C@H](n3cnc4c(N(C)C)ncnc43)O[C@@H]2CO)cc1` [Puromycin 2HCl], the “z-score of subpopulation abundance” value rises from 1.19 to 1.61.

Compared with `CN(Cc1cnc2nc(N)nc(N)c2n1)c1ccc(C(=O)N[C@@H](CCC(=O)O)C(=O)O)cc1` [Methotrexate], `COc1ccc(Cc2cnc(N)nc2N)cc1OC` [Diaveridine] is higher in “z-score of subpopulation abundance” value: -4.22 for the first, -0.39 for the second.

First: CS(=O)(=O)c1ccc([C@@H](O)[C@@H](CF)NC(=O)C(Cl)Cl)cc1 [Florfenicol]
Second: CC1(C)S[C@@H]2[C@H](NC(=O)C(c3ccccc3)S(=O)(=O)O)C(=O)N2[C@H]1C(=O)O (stereo not given in full) [Sulbenicillin Sodium]
The “z-score of subpopulation abundance” value of the first is lower: -0.38 for the first, 1.5 for the second.

Going from `O=C1CCc2ccc(OCCCCN3CCN(c4cccc(Cl)c4Cl)CC3)cc2N1` [Aripiprazole] to `OCCOCCN1CCN(C2=Nc3ccccc3Sc3ccccc32)CC1` [Quetiapine Fumarate], the “z-score of subpopulation abundance” value falls from 0.58 to 0.49.

First: CN(C)CCCN1c2ccccc2Sc2ccccc21 [Promazine hydrochloride]
Second: CNCC[C@H](Oc1cccc2ccccc12)c1cccs1 [Duloxetine HCl]
The “z-score of subpopulation abundance” value of the first is lower: -0.02 for the first, 0.1 for the second.

Compared with `C[C@]12CC[C@@H]3c4ccc(OS(=O)(=O)O)cc4CC[C@H]3[C@@H]1CCC2=O` [Estropipate], `CN1C[C@@H]2C[C@H]1CN2c1cc2c(cc1F)c(=O)c(C(=O)O)cn2C1CC1` [Danofloxacin Mesylate] is lower in “z-score of subpopulation abundance” value: 0.16 for the first, 0 for the second.

First: CCC(C)(C)C(=O)O[C@H]1C[C@@H](C)C=C2C=C[C@H](C)[C@H](CC[C@@H]3C[C@@H](O)CC(=O)O3)[C@H]21 [Simvastatin]
Second: CO[C@H]1C[C@@H]2CC[C@@H](C)[C@@](O)(O2)C(=O)C(=O)N2CCCC[C@H]2C(=O)O[C@H]([C@H](C)C[C@@H]2CC[C@@H](OP(C)(C)=O)[C@H](OC)C2)CC(=O)[C@H](C)/C=C(\C)[C@@H](O)[C@@H](OC)C(=O)[C@H](C)C[C@H](C)/C=C/C=C/C=C/1C [Ridaforolimus (Deforolimus, MK-8669)]
The “z-score of subpopulation abundance” value of the first is lower: 0.62 for the first, 12.7 for the second.

First: C#CCN[C@@H]1CCc2ccccc21 [Rasagiline]
Second: Cc1cccc(C#Cc2ccccc2)n1
The “z-score of subpopulation abundance” value of the first is higher: 0.58 for the first, -0.28 for the second.

Compared with `Cc1onc(-c2c(F)cccc2Cl)c1C(=O)N[C@@H]1C(=O)N2[C@@H]1SC(C)(C)[C@@H]2C(=O)O` [Flucloxacillin sodium], `CCOC(=O)C1=C(C)NC(C)=C(C(=O)OC)C1c1cccc(Cl)c1Cl` (stereo not given) [Felodipine] is lower in “z-score of subpopulation abundance” value: 0.64 for the first, -7.8 for the second.

First: CO/N=C(\C(=O)N[C@@H]1C(=O)N2C(C(=O)O)=C(Cn3ccc(=N)n3CCO)CS[C@H]12)c1csc(N)n1 [Cefoselis Sulfate]
Second: CO/N=C(\C(=O)N[C@@H]1C(=O)N2C(C(=O)O)=C(CSC(=O)c3ccco3)CS[C@H]12)c1csc(N)n1 [Ceftiofur HCl]
The “z-score of subpopulation abundance” value of the first is lower: 0.03 for the first, 1.05 for the second.

Going from `O=C(Cn1ccnc1[N+](=O)[O-])NCc1ccccc1` [Benznidazole] to `NC(=O)OCC(COC(N)=O)c1ccccc1` [Felbamate], the “z-score of subpopulation abundance” value falls from 0.13 to -0.58.

Going from `CC(=O)NO` [Acetohydroxamic acid] to `CC(=O)OCC(COC(C)=O)OC(C)=O` [Triacetin], the “z-score of subpopulation abundance” value falls from -0.03 to -0.42.

First: C[C@@H](O)[C@H]1C(=O)N2C(C(=O)O)=C(S[C@@H]3CN[C@H](CNS(N)(=O)=O)C3)[C@H](C)[C@H]12 [Doripenem Hydrate]
Second: CC(C)[C@H](N)C(=O)OCC(CO)OCn1cnc2c(=O)[nH]c(N)nc21 (stereo not given in full) [Valganciclovir HCl]
The “z-score of subpopulation abundance” value of the first is higher: -0.42 for the first, -0.83 for the second.

Compared with `C=CCCCCCCCCC(=O)[O-].C=CCCCCCCCCC(=O)[O-].[Zn+2]` [Zinc Undecylenate], `O=C1CC2(CCCC2)CC(=O)N1CCCCN1CCN(c2ncccn2)CC1` [Buspirone HCl] is higher in “z-score of subpopulation abundance” value: -2.31 for the first, -1.32 for the second.

Going from `CCCCOc1ccc(C(=O)CCN2CCCCC2)cc1` [Dyclonine HCl] to `O=C(c1ccc(OCCN2CCCCC2)cc1)c1c(-c2ccc(O)cc2)sc2cc(O)ccc12` [Raloxifene], the “z-score of subpopulation abundance” value falls from -0.42 to -1.32.

Going from `Cc1nc(NC(=O)N2CCC[C@H]2C(N)=O)sc1-c1ccnc(C(C)(C)C(F)(F)F)c1` [Alpelisib (BYL719)] to `CC(C)(C)C(=O)C(Oc1ccc(Cl)cc1)n1ccnc1` (stereo not given) [Climbazole], the “z-score of subpopulation abundance” value rises from 0.25 to 24.4.

Compared with `C[N+]1(C)CCC(OC(=O)C(O)(c2ccccc2)C2CCCC2)C1` (stereo not given) [Glycopyrrolate], `OC(CCN1CCCCC1)(c1ccccc1)C1CCCCC1` (stereo not given) [Trihexyphenidyl hydrochloride] is lower in “z-score of subpopulation abundance” value: 1.58 for the first, 0.41 for the second.

Going from `C(=C\c1ccccc1)/CN1CCN(C(c2ccccc2)c2ccccc2)CC1` [Cinnarizine] to `CCC(C)n1ncn(-c2ccc(N3CCN(c4ccc(OCC5COC(Cn6cncn6)(c6ccc(Cl)cc6Cl)O5)cc4)CC3)cc2)c1=O` (stereo not given) [Itraconazole], the “z-score of subpopulation abundance” value rises from 1.3 to 11.4.
